The list is not random: actives were taken first. Their share in the collection is about 19%.
ELG1 DNA repair: qHTS screen for small molecules that inhibit ELG1-dependent DNA repair in human embryonic kidney (HEK293T) cells expressing luciferase-tagged ELG1; HEK293T ELG1-luciferase reporter, luminescence, 16 h; DNA damage induced by 5-fluorouridine; Potency, µM (series often up to 46.1 µM), for the others: at the top dose activity change, negative = inhibition, actives largely listed as inhibitors; 330,000 compounds, 2.3% hits; AID 504467, 2011; also: potency is read from the fitted curve at half-maximal effect; nearly all actives have a fitted effect of over 55% in size
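DMSO vehicle served as the neutral condition. Each well held 2,000 cells given 5-fluorouridine plus compound; after 16 hr at 37 °C/5% CO2, ONE-Glo was added and luciferase measured 30 min later.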
TDP1 block: qHTS Assay for Inhibitors of Tyrosyl-DNA Phosphodiesterase (TDP1); Potency, µM (titrated, usually from 130 µM), for inactives: top-dose activity change, negative = inhibition, hits mostly inhibitors; 350,000 compounds, 0.28% hits; recombinant TDP1, AlphaScreen DNA substrate cleavage; AID 485290, 2010; also: potency is read from the fitted curve at half-maximal effect; nearly all actives have a fitted effect of over 40% in size
Target sequence (Q9NUW8 whole entry, looked up): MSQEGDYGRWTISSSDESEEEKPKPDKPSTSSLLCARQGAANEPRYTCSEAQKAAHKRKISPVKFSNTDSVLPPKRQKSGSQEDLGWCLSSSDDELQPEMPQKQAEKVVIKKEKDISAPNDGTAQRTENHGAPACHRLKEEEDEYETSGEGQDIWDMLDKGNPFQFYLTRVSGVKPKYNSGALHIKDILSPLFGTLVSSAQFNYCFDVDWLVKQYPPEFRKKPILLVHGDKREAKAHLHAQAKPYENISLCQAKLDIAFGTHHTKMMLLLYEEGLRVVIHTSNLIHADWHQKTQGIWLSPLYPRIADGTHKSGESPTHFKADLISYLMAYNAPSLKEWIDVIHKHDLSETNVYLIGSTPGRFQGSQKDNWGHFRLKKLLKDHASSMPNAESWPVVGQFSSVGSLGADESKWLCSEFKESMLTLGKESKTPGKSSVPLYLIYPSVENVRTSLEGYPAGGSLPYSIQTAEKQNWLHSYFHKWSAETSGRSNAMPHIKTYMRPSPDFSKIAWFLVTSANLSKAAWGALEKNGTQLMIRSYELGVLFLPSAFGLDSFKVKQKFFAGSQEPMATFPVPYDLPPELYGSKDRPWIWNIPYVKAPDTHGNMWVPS
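Compounds were preincubated with Tdp1 (1 nM final) for 15 min at room temperature before substrate (15 nM final) started a 5 min reaction; beads (10 ug/ml final) were then added for 10 min before AlphaScreen detection.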
Giardia killer: Small Molecules that selectively kill Giardia lamblia: qHTS. activity change, % at 7.66 µM, hits read low. Giardia lamblia trophozoite viability. 340,000 compounds, 0.15% hits; in the data active = activity change below about -80%; inconclusive = between about -30% and that limit;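 also: parasites exposed to compound for two days anaerobically before the ATP read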
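Luminescent ATP signal served as the viability read-out, measured 15-30 min after adding ATP detection reagent to trophozoites that had been incubated with compounds for 48 hrs at 37 deg C anaerobically at 100 cells/well.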
TDP1 cell CPT: qHTS for Inhibitors of human tyrosyl-DNA phosphodiesterase 1 (TDP1): qHTS in cells in presence of CPT | 420,000 compounds, 12% hits | chicken DT40 Tdp1-/-;hTDP1 cells + 20 nM CPT, ATP luminescence, 48 h | AID 686979, 2013 | Potency, µM (titrated, usually from 46.2 µM), without a hit: top-dose activity change, negative = growth inhibition, hits mostly inhibitors; also: potency is read from the fitted curve at half-maximal effect; nearly all actives have a fitted effect of over 55% in size
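Chicken DT40 Tdp1-/- cells complemented with human TDP1, 400 cells/well, exposed to compounds plus 20 nM camptothecin for at least 48 h at 37 C; viability read as ATP content by CellTiter-Glo luminescence.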
IL1B secr inh: qHTS for Inhibitors of Inflammasome Signaling: IL-1-beta AlphaLISA Primary Screen; 360,000 compounds, 4.7% hits; THP-1 LPS/ATP IL-1B secretion, AlphaLISA, 16 h; stronger effect = lower value; activity change, % at 57.5 µM; in the data active = activity change below about -50%; inconclusive = mostly about -30% to -49%
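Secreted IL-1B measured by AlphaLISA bead assay after 16 h compound exposure of THP-1 cells; compounds (final up to 57.5 uM) added 1 h before LPS (250 ng/mL) and ATP (1.25 mM) stimulation; lower signal means less secretion.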
DT40 TDP1 no CPT: qHTS for Inhibitors of human tyrosyl-DNA phosphodiesterase 1 (TDP1): qHTS in cells in absence of CPT. DT40 Tdp1-/- hTDP1 cells, no CPT, ATP luminescence, 48 h. Potency, µM (doses to about 46.2 µM), for inactives: at the highest dose activity change, negative = growth inhibition, actives largely listed as inhibitors. 420,000 compounds, 15% hits; also: potency is read from the fitted curve at half-maximal effect; nearly all actives have a fitted effect of over 55% in size
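DT40 Tdp1-/-;hTDP1 cells, no CPT (DMSO vehicle only), 400 cells/well; compounds pin-transferred; ≥48 hr, 37 °C; CellTiter-Glo 30 min RT dark, luminescence read.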
Numbers without * were called inactive; i = inactive; ? = inconclusive; . = no result given; [ ] = remark or other dose. Unless noted, calls follow the shape of the dose curve; as a rule, active = well fitted curve in the direction sought with a large enough effect; inconclusive = small, poorly fitted or top-dose-only effect, or another doubt; inactive = no such curve, though single readings can be large; an effect the other way counts as inactive or inconclusive. % is scaled to controls: 0 for no effect and ±100 for the full control effect.

SMILES | ELG1 DNA repair | TDP1 block | Giardia killer | TDP1 cell CPT | IL1B secr inh | DT40 TDP1 no CPT
COc1ccc(C(=O)NC2CCCCCC2)cc1S(=O)(=O)N1CCCc2ccccc21 | ? | 2% | 14 | ? | -1 | ?
C=CCN1C(=O)/C(=C2/Sc3ccc(OC)cc3N2C)SC1=Nc1ccccc1 | 8% | 3% | -11 | 8.2µM* | 19 | ?
Cc1cccc(NS(=O)(=O)c2cc(C(=O)NCCC3=CCCCC3)ccc2Cl)c1 | ? | 4% | -3 | ? | -14 | ?
CCN(CC)c1ccc(NC(=O)c2cccnc2)cc1 | . | -1% | -7 | ? | -2 | ?
Cc1ccc(CCNC(=O)C2CC(=O)N(CCc3ccc(C)cc3)C2)cc1 (centres undefined) | . | 5% | . | 2% | . | 2%
O=C(c1cccs1)N(Cc1ccco1)c1ccc(O)cc1 | . | 4% | 21 | ? | . | ?
Cc1cccc(-c2nc3nc(C)cc(NCc4ccccc4Cl)n3n2)c1 | . | 4% | . | . | . | .
CC1C/C(=N\NC(=O)c2ccc(NS(=O)(=O)c3ccc(Br)cc3)cc2)CC(C)(C)C1 (centres undefined) | 3% | 5% | -14 | 2% | 11 | -17%
CCOC(=O)c1cnc2c(ccc3ccccc32)c1Nc1ccc(OCC)cc1 | . | -2%[12.3 µM] | . | ? | . | -27%
O=C(Cn1c(=O)n(-c2ccc(Cl)cc2)c(=O)c2sc3ccccc3c21)NC1CCCC1 | . | 6% | . | 13µM* | . | 18µM*
COc1cc(NC(=O)C2CCCN(S(=O)(=O)c3ccc4c(c3)CCCN4C(C)=O)C2)cc(OC)c1 (centres undefined) | 9.2µM* | 2% | 10 | -29% | -28 | 4%
CCOC(=O)C1CCCN(C(=O)c2cnn(-c3nccc(-c4cc(C)sc4C)n3)c2C)C1 (centres undefined) | . | . | . | 3%[9.04 µM] | . | ?
CCOC(=O)/C(=N/O)C1=NC(C)(C)Cc2cc(C)c(C)cc21 | ? | 0% | 2 | 12% | -72* | 0%
O=C(N/N=C/c1ccc(Br)s1)c1cccs1 | ? | 7% | -2 | 16µM* | 10 | 21µM*
COc1cccc(/C=C/C(=O)Nc2ccc3c(c2)OCCO3)c1OC | ? | 1% | ? | 18µM* | -78* | ?
Cc1ccccc1-c1nn(-c2ccc(F)cc2F)cc1CNCCCN(C)C | -6% | 3% | 29 | ? | -62* | 7.3µM*
O=S(=O)(NCCc1csc(-c2cccc(F)c2)n1)c1cc(F)ccc1F | . | 4% | . | ? | . | ?
CCCn1c(=O)cc(N)n(-c2ccc(OC(F)(F)F)cc2)c1=O | 1% | . | -6 | 9% | -5 | 12%
Cc1ccc(OCCNC(=O)[C@H]2O[C@@H](n3ccc(N)nc3=O)[C@H](O)[C@@H]2O)cc1C | . | . | . | 16% | -10 | 7%
Cc1oc2ncnc(N3CCCCC3)c2c1C(=O)N1CCN(c2cccc(C(F)(F)F)c2)CC1 | . | 5% | . | 16µM* | . | 13µM*
CCN1CCN(C(=O)c2ccccc2N(Cc2ccccc2)S(=O)(=O)c2ccc(C)cc2)CC1 | 0% | 8% | 17 | ? | -68* | 16µM*
CC(C)(C)NC(=O)c1ccccc1NC(=O)C1CCCO1 (centres undefined) | 6% | 0% | 2 | -5% | -8 | -28%
O=C(Cc1c[nH]c2ccccc12)N/N=C/c1ccccc1O | ? | 10% | -1 | 16µM* | 156 | ?
Cc1ccc(C)c(S(=O)(=O)N(C)C2CCS(=O)(=O)C2)c1 (centres undefined) | 13% | 0% | -1 | 2% | 5 | -13%
CCc1ccc(-n2c(=O)c3c4c(sc3n(CC(=O)c3ccc(Br)cc3)c2=O)CCC4)cc1 | . | -1% | . | 5.8µM* | . | 3.7µM*
SMILES | ELG1 DNA repair | TDP1 block | Giardia killer | TDP1 cell CPT | IL1B secr inh | DT40 TDP1 no CPT
Cn1c(=O)n(C)c2cc(NS(=O)(=O)c3ccccc3)c(NCc3ccccc3)cc21 | . | 10% | . | 15µM* | . | ?
CC1(C)CC(=O)c2cc(OCC(=O)NCCCN3CCN(c4ccc(F)cc4)CC3)ccc2O1 | ? | 8% | -3 | 11µM* | ? | ?
Cc1ccc(-c2nnn3c2nc(NCCc2ccc(Cl)cc2)c2ccccc23)cc1 | . | 9% | . | 4% | . | -16%
CCOc1ccccc1NC(=O)COC(=O)c1cc(C(=O)OC)cc([N+](=O)[O-])c1 | 13% | 0% | 22 | 3% | 0 | -12%
CCOc1ccc(C(=O)NCC(c2ccc(Cl)cc2)N2CCCCC2)cc1 (centres undefined) | . | 4% | . | 7.3µM* | . | 9.2µM*
Cc1ccc(NC(=O)Cn2c(-c3ccc(F)cc3)cnc2SCC(=O)Nc2c(C)cccc2C)cc1 | ? | 1% | -6 | 10µM* | 2 | 12µM*
OCC1(Cc2ccc(F)cc2)CCCN(Cc2ccc(F)cc2Cl)C1 (centres undefined) | -2% | -10% | 0 | -23% | -3 | 26µM*
CCc1ccc(-n2c(=O)c3cccnc3n2CC(=O)N(CC)c2cccc(C)c2)cc1 | . | 0% | . | 23µM* | . | 13µM*
CCN1CCN(CCCNC(=O)c2cnn(-c3ccc(C)cc3)c2C2CCN(C(=O)OC(C)(C)C)CC2)CC1 | . | 4% | . | ? | . | ?
COc1ccc([C@H]2CC(=O)C=C(c3ccccc3)C2)cc1OC | ? | 2% | -7 | ? | ? | ?
